The campaign covered roughly 320,000 compounds. About 2,100 (0.66%) were called active. Not shown: some 53% with an inconclusive outcome. This is one part of a sample in which actives are shown more often than they occur. Calls follow the shape of the dose curve; as a rule, active = well fitted inhibition curve with a large enough effect in the signal ratio, with a control signal flat (not every such curve was filed as active); inconclusive = small, poorly fitted or top-dose-only effect, or effect the other way, or a change in a side signal; inactive = flat fitted curve, though single readings scatter; the % refers to the signal ratio.
Assay: qHTS Assay for Lipid Storage Modulators in Drosophila S3 Cells;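 as to cell number change: cells counted by Cell Tracker Red CMTPX staining in the red channel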; as to lipid storage change, negative = inhibition: % is scaled to controls: 0 for no effect and ±100 for the full control effect
Details: BODIPY lipid droplet fluorescence, 18-24 h, cells fed with added oleic acid; cell number change: measured here: cell count max response; series mostly up to 46.1 µM; lipid storage change, negative = inhibition: at the top concentration
Summary of the method: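 Laser-scanning cytometry quantifies lipid droplet accumulation (500–530 nm total intensity; droplet/cell object ratio) in oleic acid-fed (400 uM added) Drosophila S3 cells treated with a concentration series. 20 uM Triacsin C defined 100% inhibition.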
Potency is read from the fitted curve at half-maximal effect.

**Q.** With O=[N+]([O-])c1cc([N+](=O)[O-])c2n[nH]c(-c3ccccc3)c2c1 as the compound, how does the “lipid storage change, negative = inhibition” value read?
**A.** 12.5% (inactive)

**Q.** And the cell number change?
**A.** 17.9%

**Q.** With Cn1c(/N=C/c2c[nH]c3ccccc23)nc2ccccc21 as the compound, how does the “lipid storage change, negative = inhibition” value read?
**A.** 3.33% (inactive)

**Q.** And the cell number change?
**A.** -13.5%

**Q.** Which “lipid storage change, negative = inhibition” value does the source give for O=C(O)c1ccccc1-c1ccccc1C(=O)Nc1cccc(-c2nc3ccccc3o2)c1 here?
**A.** 4.74% (inactive)

**Q.** And the cell number change?
**A.** 14.5%

**Q.** Which “lipid storage change, negative = inhibition” value does the source give for CCCCN(c1ccccc1)c1ncnc2nc[nH]c12 here?
**A.** -13.1% (inactive)

**Q.** What about the cell number change of the same compound?
**A.** 0.284%

**Q.** Which results are given for NS(=O)(=O)c1ccc(CNC(=S)NC2CCCCC2)cc1?
**A.** lipid storage change, negative = inhibition: -3.85% (inactive); cell number change: -8.89%

**Q.** For O=C(Nc1nnc(SCC(=O)N2CCOCC2)s1)c1ccccc1, which “lipid storage change, negative = inhibition” value is on record?
**A.** -24.1% (inactive)

**Q.** Which “outcome” value does the source give for Nc1c(C(=O)O)sc2nc(-c3ccccc3)cc(-c3ccc(Cl)cc3)c12 here?
**A.** inactive

**Q.** And the cell number change?
**A.** -6.59%

**Q.** With CC(C)(C)NC(=O)NC(=O)COC(=O)Cn1cnc2ccccc2c1=O as the compound, how does the “outcome” value read?
**A.** inactive

**Q.** What about the cell number change of the same compound?
**A.** -17.2%

**Q.** With Cc1cc(C)c(S(=O)(=O)N(C)c2ccccc2)c(C)c1 as the compound, how does the “lipid storage change, negative = inhibition” value read?
**A.** 7.23% (inactive)

**Q.** What about the cell number change of the same compound?
**A.** -0.745%

**Q.** With Cc1ccc([N+](=O)[O-])cc1NC(=O)CCCOc1ccccc1 as the compound, how does the “lipid storage change, negative = inhibition” value read?
**A.** 4.91% (inactive)

**Q.** And the cell number change?
**A.** 2.03%

**Q.** What does the source list for Cc1ccc(C)c(CN2CCC(CNC(=O)Nc3cccc(Cl)c3C)CC2)c1?
**A.** Potency: 25.9 µM (active); cell number change: -2.78%

**Q.** For Cc1cc(N=Nc2c(O)c3ccccc3[nH]c2=O)ccc1N=Nc1ccc(C(=O)N(C)C)cc1, which Potency is on record?
**A.** 20.6 µM (active)

**Q.** What about the cell number change of the same compound?
**A.** -11.6%

**Q.** Which “lipid storage change, negative = inhibition” value does the source give for CCOc1ccc(S(=O)(=O)NC2CCCCCC2)cc1 here?
**A.** 6.04% (inactive)

**Q.** What about the cell number change of the same compound?
**A.** 1.37%

**Q.** For O=C(N=C1N=C2C=CC=CN2Cc2ccccc21)c1ccc(S(=O)(=O)N2CCCC2)cc1, which “outcome” value is on record?
**A.** inactive

**Q.** What about the cell number change of the same compound?
**A.** 13.8%

**Q.** For O=C(CCc1nc2ccccc2c(=O)[nH]1)OCc1cccc(C(F)(F)F)c1, which “lipid storage change, negative = inhibition” value is on record?
**A.** -1.93% (inactive)

**Q.** What about the cell number change of the same compound?
**A.** -19.1%

**Q.** Which results are given for O=C1CN(c2nc(-c3cccs3)nc3sc4c(c23)CCCC4)CCN1?
**A.** Potency: 1.64 µM (active); cell number change: -27.1%

**Q.** What does the source list for Cc1ccc(NC(=S)NC(CO)C(O)c2ccc([N+](=O)[O-])cc2)cc1 (centres undefined)?
**A.** lipid storage change, negative = inhibition: -5% (inactive); cell number change: -1.73%

**Q.** Which results are given for Cc1ccc(S(=O)(=O)NNC(=O)CCC(=O)Nc2ccccc2)cc1?
**A.** lipid storage change, negative = inhibition: -16.6% (inactive); cell number change: 20.4%

**Q.** Which “outcome” value does the source give for O=C(Nc1ccc(Cl)cn1)c1cccc(S(=O)(=O)N2CCCCC2)c1 here?
**A.** inactive

**Q.** What about the cell number change of the same compound?
**A.** 14.3%

**Q.** With COc1ccc(Nc2ncc(C#N)c(N)n2)c(OC)c1 as the compound, how does the “lipid storage change, negative = inhibition” value read?
**A.** -12.5% (inactive)

**Q.** And the cell number change?
**A.** 3.36%

**Q.** With C/C(CC(=O)Nc1cccc(Cl)c1C)=N\NC(=O)Cc1csc(N)n1 as the compound, how does the “lipid storage change, negative = inhibition” value read?
**A.** -3.2% (inactive)

**Q.** What about the cell number change of the same compound?
**A.** 22%

**Q.** What does the source list for COCCNCC1C(Oc2ccc(Cl)cc2)C(=O)N1c1ccccc1C (centres undefined)?
**A.** lipid storage change, negative = inhibition: 6.12% (inactive); cell number change: 19.6%

**Q.** What does the source list for Cc1ccc(C)c(OCc2nnc(SCC(=O)NCc3ccc4c(c3)OCO4)o2)c1?
**A.** lipid storage change, negative = inhibition: 5.42% (inactive); cell number change: 17.4%

**Q.** With O=S(=O)(Nc1cccc(Cl)c1)c1ccc(-n2cccn2)cc1 as the compound, how does the “outcome” value read?
**A.** inactive

**Q.** With O=C(N=C1SC2CS(=O)(=O)CC2N1CCc1ccccc1)C1CCCCC1 (centres undefined) as the compound, how does the “outcome” value read?
**A.** inactive

**Q.** With COc1cccc(-c2cc(C(=O)N/N=C/c3ccco3)c3ccccc3n2)c1 as the compound, how does the “outcome” value read?
**A.** inactive

**Q.** Which “outcome” value does the source give for O=C(COC(=O)c1nc(Cl)ccc1Cl)NC1CCCCCC1 here?
**A.** inactive

**Q.** For CC(=O)N(C(C)=O)c1nc(-c2ccccc2)cn1/N=C/c1ccccc1, which Potency is on record?
**A.** 1.64 µM (active)

**Q.** What about the cell number change of the same compound?
**A.** -51.6%

**Q.** What does the source list for N#C/C(=C\c1ccc(Oc2ccc(C(F)(F)F)cc2[N+](=O)[O-])cc1)c1nc2ccccc2[nH]1?
**A.** lipid storage change, negative = inhibition: -16.1% (inactive); cell number change: -10.6%

**Q.** For CCNC(=S)NS(=O)(=O)c1ccc(CC)cc1, which “lipid storage change, negative = inhibition” value is on record?
**A.** 6.51% (inactive)

**Q.** What about the cell number change of the same compound?
**A.** -7.16%

**Q.** Which “lipid storage change, negative = inhibition” value does the source give for O=C(Cn1cc[n+](CC(=O)c2ccc(Cl)cc2Cl)c1)c1ccc(Cl)cc1Cl here?
**A.** 16.6% (inactive)

**Q.** What about the cell number change of the same compound?
**A.** -3.27%

**Q.** Which “lipid storage change, negative = inhibition” value does the source give for COc1ccc(CCNC(=O)CCCN2C(=O)c3ccccc3C2=O)cc1OC here?
**A.** 4.9% (inactive)

**Q.** And the cell number change?
**A.** 10.1%

**Q.** With O=c1[nH]c(=O)n(Cc2ccc(Oc3ccccc3)cc2)cc1Br as the compound, how does the Potency read?
**A.** 18.4 µM (active)

**Q.** What about the cell number change of the same compound?
**A.** 18.3%

**Q.** Which results are given for CCS(=O)(=O)c1ncc(Cl)c(C(=O)Nc2ccc(S(=O)(=O)N3CCCC(C)C3)cc2)n1 (centres undefined)?
**A.** Potency: 0.146 µM (active); cell number change: -27.2%

**Q.** Which “lipid storage change, negative = inhibition” value does the source give for CCOC(=O)c1csc(NC(=O)C(C)(C)C)n1 here?
**A.** -3.09% (inactive)

**Q.** What about the cell number change of the same compound?
**A.** -3.51%

**Q.** With COc1ccc(-n2nc(C(=O)NCC(=O)NCCCN3CCOCC3)c3ccccc3c2=O)cc1 as the compound, how does the “outcome” value read?
**A.** inactive

**Q.** And the cell number change?
**A.** -8.11%

**Q.** With CCOc1ccccc1N1C(=O)c2ccc(C(=O)Nc3cccnc3)cc2C1=O as the compound, how does the “outcome” value read?
**A.** inactive

**Q.** What does the source list for O=C(Nc1ccccc1-c1nc2ccccc2[nH]c1=O)c1cccs1?
**A.** Potency: 9.2 µM (active); cell number change: 7.26%

**Q.** With CC(C)C(NC(=O)COc1ccccc1)C(=O)O (centres undefined) as the compound, how does the Potency read?
**A.** 32.6 µM (active)

**Q.** And the cell number change?
**A.** -18.5%

**Q.** What does the source list for c1ccc(-c2cn(C[C@H]3CC[C@@H]([C@@H]4CC[C@H](Cn5cc(-c6ccccn6)nn5)O4)O3)nn2)nc1?
**A.** lipid storage change, negative = inhibition: 7.69% (inactive); cell number change: 28.2%

**Q.** What does the source list for Cn1c(-c2ccc(F)cc2)cnc1NCc1ccc(F)cc1F?
**A.** lipid storage change, negative = inhibition: -14.7% (inactive); cell number change: 25.6%

**Q.** With C=CCn1c(SC(F)F)nc2scc(-c3ccco3)c2c1=O as the compound, how does the Potency read?
**A.** 0.058 µM (active)

**Q.** And the cell number change?
**A.** 0.451%

**Q.** Which “outcome” value does the source give for Cc1ccc(-c2nn(-c3ccccc3)c3[nH]c(=O)c(CNCCN(C)C)cc23)cc1 here?
**A.** inactive

**Q.** What about the cell number change of the same compound?
**A.** -8.5%

**Q.** With Nc1ccccc1-c1ccccc1N as the compound, how does the “outcome” value read?
**A.** inactive

**Q.** What about the cell number change of the same compound?
**A.** 12.1%

**Q.** Which results are given for O=C(C1=C(O)C(=O)N(CC2CCCO2)C1c1ccccc1Cl)c1ccco1 (centres undefined)?
**A.** Potency: 6.51 µM (active); cell number change: -3.95%
